Some test systems named below: HCT-15 colon; HT29 colon; SNB-75 CNS; SNB-19 CNS; U251 CNS; PC-3 prostate; SK-MEL-5 melanoma; UACC-62 melanoma; LOX IMVI melanoma; SK-MEL-28 melanoma.
Common to all, as to assay: NCI-60 one-dose screen, 48 h (100 = growth as untreated, 0 = no growth, -100 = all killed)
Holding throughout (settings): 10 µM unless noted

Values joined by “and” are separate entries in the source; they are usually repeats but may differ in a detail not shown here. Identical values can stand only once. The panel holds about 83,000 compounds, 20% with a hit somewhere; the sample as a whole holds those more often.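 Interpretation: 100, growth as untreated; towards 0, rising growth inhibition; 0, no net growth; 0 to -100, cell death. Compounds scoring below 10 were considered active.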 Active and inactive are the calls of the source.

For `Nc1ccc(S(=O)(=O)F)cc1`, the growth was 107% (inactive) in the experiment with HCT-15 colon; 103% (inactive) in the experiment with HT29 colon; 99.5% (inactive) in the experiment on SNB-75 CNS; 105% (inactive) in the experiment with SNB-19 CNS; 105% (inactive) with U251 CNS; 105% (inactive) with PC-3 prostate. The growth was 106% (inactive) in the experiment with SK-MEL-5 melanoma, 105% (inactive) in the experiment on UACC-62 melanoma, 99.4% (inactive) in the experiment with LOX IMVI melanoma and 114% (inactive) in the experiment on SK-MEL-28 melanoma.

Regarding `CC1(C)S[C@H]2CC[C@H]3OC(=O)[C@@H]1N23`, the growth with HCT-15 colon is 106% (inactive); in the experiment on HT29 colon it was 106% (inactive); with SNB-75 CNS it was 90.9% (inactive); with SNB-19 CNS, 101% (inactive); with U251 CNS, 115% (inactive); in the experiment with PC-3 prostate, 87% (inactive). For the same molecule, the growth is 111% (inactive) in the experiment with SK-MEL-5 melanoma, 93.4% (inactive) in the experiment with UACC-62 melanoma, 103% (inactive) in the experiment with LOX IMVI melanoma and 108% (inactive) in the experiment with SK-MEL-28 melanoma.

With `COc1ccc(O)c2c(=O)c3c(OC)cc4c(c3oc12)[C@@H]1C=CO[C@@H]1O4`, the growth is 53.3% (inactive) in the experiment with HCT-15 colon; 54.3% (inactive) with HT29 colon; 38.5% (inactive) in the experiment on SNB-75 CNS; 81% (inactive) in the experiment with SNB-19 CNS; 73.4% (inactive) in the experiment on U251 CNS; 76.7% (inactive) in the experiment with PC-3 prostate. The growth was 25.9% (inactive) in the experiment on SK-MEL-5 melanoma, 7.2% (active) with UACC-62 melanoma, 72.6% (inactive) in the experiment on LOX IMVI melanoma and 98.2% (inactive) in the experiment with SK-MEL-28 melanoma.

Take `COc1cc(C2C3=C(CCCC3=O)N(CCO)c3cc4c(cc32)CCC4)cc(OC)c1OC` (stereo not given): the growth with HCT-15 colon is 89.2% (inactive); in the experiment with HT29 colon it was 71.7% (inactive); in the experiment with SNB-75 CNS, 99.5% (inactive); in the experiment with SNB-19 CNS it was 87.3% (inactive); in the experiment on U251 CNS, 88.3% (inactive); in the experiment with PC-3 prostate it was 80.7% (inactive). Also, the growth in the experiment with SK-MEL-5 melanoma is 87.1% (inactive); in the experiment on UACC-62 melanoma, 67.7% (inactive); in the experiment with LOX IMVI melanoma, 80.4% (inactive); in the experiment with SK-MEL-28 melanoma it was 96.9% (inactive).

Regarding `COc1cc(C=C2C(=O)NC(=O)NC2=O)ccc1O`, the growth is 103% (inactive) with HCT-15 colon; 99.2% (inactive) in the experiment with HT29 colon; 96% (inactive) in the experiment on SNB-75 CNS; 96.7% (inactive) in the experiment on SNB-19 CNS; 98.7% (inactive) with U251 CNS; 103% (inactive) with PC-3 prostate. In addition, the growth was 109% (inactive) in the experiment on SK-MEL-5 melanoma, 92.7% (inactive) in the experiment on UACC-62 melanoma, 102% (inactive) in the experiment on LOX IMVI melanoma and 131% (inactive) in the experiment on SK-MEL-28 melanoma.

For `CCCCCCCCCCCCCCCC[N+](C)(C)Cc1ccccc1`, the growth was 64% (inactive) and 42% (inactive) in the experiment with HCT-15 colon; -43.6% (active) and -81% (active) with HT29 colon; -21.6% (active) and -70.3% (active) with SNB-75 CNS; -40.3% (active) in the experiment on SNB-19 CNS; -16% (active) and -94.9% (active) with U251 CNS; -34.9% (active) and -44.1% (active) with PC-3 prostate. For the same molecule, the growth with SK-MEL-5 melanoma is -86.5% (active) and -100% (active); in the experiment on UACC-62 melanoma it was -26% (active) and -74.5% (active); in the experiment on LOX IMVI melanoma, -79% (active) and -97.1% (active); in the experiment on SK-MEL-28 melanoma, -27.7% (active) and -58.1% (active).

Consider `C[C@]12CCc3nc(-c4ccc(O)c(O)c4)sc3C1=CC[C@@H]1[C@@H]2CC[C@]2(C)C(=O)CC[C@@H]12`, for which the growth in the experiment on HCT-15 colon was 26% (inactive); in the experiment on HT29 colon it was 77.7% (inactive); with SNB-75 CNS, 92.3% (inactive); in the experiment on SNB-19 CNS it was 75% (inactive); with U251 CNS, 40.5% (inactive); in the experiment with PC-3 prostate, 34.3% (inactive). The growth with SK-MEL-5 melanoma was 78.5% (inactive); with UACC-62 melanoma, 91.5% (inactive); in the experiment on LOX IMVI melanoma, 89.1% (inactive); with SK-MEL-28 melanoma, 84.6% (inactive).

In the case of `CCCN1C(=O)NC(=O)C(CC)(N2C(=O)c3c(F)c(F)c(F)c(F)c3C2=O)C1=O` (stereo not given), the growth with HCT-15 colon is -51.8% (active); in the experiment on HT29 colon it was -66.6% (active); with SNB-75 CNS it was -52.1% (active); with SNB-19 CNS it was -94.9% (active); in the experiment with U251 CNS, -48% (active); in the experiment on PC-3 prostate, -59.2% (active). The growth in the experiment on SK-MEL-5 melanoma was -91.7% (active); in the experiment with UACC-62 melanoma, -68.6% (active); in the experiment on LOX IMVI melanoma it was -55.9% (active); in the experiment on SK-MEL-28 melanoma, -93.7% (active).

With `COC(=O)C1=CCCN(C)C1`, the growth with HCT-15 colon was 106% (inactive) and 100% (inactive); in the experiment on HT29 colon, 106% (inactive) and 104% (inactive); in the experiment with SNB-75 CNS, 103% (inactive) and 90.3% (inactive); in the experiment on SNB-19 CNS, 106% (inactive) and 109% (inactive); in the experiment with U251 CNS it was 107% (inactive); in the experiment on PC-3 prostate it was 92.9% (inactive). Moreover, the growth was 102% (inactive) in the experiment on SK-MEL-5 melanoma; 111% (inactive) and 101% (inactive) in the experiment on UACC-62 melanoma; 98.3% (inactive) and 99.8% (inactive) in the experiment with LOX IMVI melanoma; 110% (inactive) and 108% (inactive) in the experiment on SK-MEL-28 melanoma.

With `N#CCC(=O)c1ccccc1`, the growth is 99.8% (inactive) in the experiment on HCT-15 colon; 110% (inactive) in the experiment on HT29 colon; 84.3% (inactive) in the experiment with SNB-75 CNS; 111% (inactive) in the experiment on SNB-19 CNS; 101% (inactive) with U251 CNS; 95.2% (inactive) in the experiment on PC-3 prostate. Further, the growth in the experiment on SK-MEL-5 melanoma is 104% (inactive); in the experiment on UACC-62 melanoma, 107% (inactive); in the experiment on LOX IMVI melanoma, 103% (inactive); in the experiment with SK-MEL-28 melanoma it was 114% (inactive).

Consider `C[C@@H]1C/C=C\C(=O)O[C@H](/C=C/C#C/C=C/C(C)(C)[C@@H](O)c2cccc(O)c2Br)[C@@H](C)/C=C/[C@H](C)C[C@H](OC(N)=O)C1`, for which the growth in the experiment with HCT-15 colon is 2.46% (active); in the experiment with HT29 colon, 5.59% (active); in the experiment on SNB-75 CNS, 32.7% (inactive); with SNB-19 CNS, 53.6% (inactive); in the experiment on U251 CNS, 24.5% (inactive); in the experiment on PC-3 prostate it was 33.5% (inactive). Also, the growth in the experiment on SK-MEL-5 melanoma was -61.5% (active); in the experiment on UACC-62 melanoma, -41.8% (active); in the experiment with LOX IMVI melanoma, -2.94% (active); with SK-MEL-28 melanoma it was 35.5% (inactive).

Regarding `CC(=O)Nc1nc2c(s1)C1=CC[C@H]3[C@@H]4CC[C@H](OC(C)=O)[C@@]4(C)CC[C@@H]3[C@@]1(C)CC2`, the growth is 40.3% (inactive) in the experiment with HCT-15 colon; 26.6% (inactive) in the experiment with HT29 colon; 0.377% (active) in the experiment on SNB-75 CNS; 62% (inactive) in the experiment with SNB-19 CNS; 43.9% (inactive) with U251 CNS; 59.2% (inactive) in the experiment on PC-3 prostate. The growth is 36.9% (inactive) in the experiment on SK-MEL-5 melanoma, 49.5% (inactive) in the experiment with UACC-62 melanoma, 63.5% (inactive) in the experiment on LOX IMVI melanoma and 54.7% (inactive) in the experiment with SK-MEL-28 melanoma.

The values are drawn from PubChem BioAssay (NCI).
